The nature of assay [1]: qHTS assay to identify small molecule antagonists of the glucocorticoid receptor (GR) signaling pathway - cell viability counter screen (AID 720693). Note: nearly all actives have a fitted effect of over 55% in size. A general note: In qHTS, concentration-response curves come from the screen itself.
Assay [2] in a line: qHTS assay for identifying genotoxic compounds that show differential cytotoxicity against isogenic chicken DT40 cell lines with known DNA damage response pathways - wild type cell line (AID 743012). Note: nearly all actives have a fitted effect of over 60% in size. Note: potency is the fitted concentration of half-maximal effect. The gist of the method:
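Endpoint: CellTiter-Glo luminescence, 30 min RT. Cells: wild type DT40, 300/well. Exposure: compounds in DMSO, 40 h, 37 C/5% CO2, after ~0.5 h pre-incubation.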

Assay [3] can be described thus: qHTS assay for identifying genotoxic compounds that show differential cytotoxicity against isogenic chicken DT40 cell lines with known DNA damage response pathways - Rev3 mutant cell line (AID 743014). Note: nearly all actives have a fitted effect of over 55% in size. Note: potency is the fitted concentration of half-maximal effect.
Assay [4] can be described thus: qHTS assay for identifying genotoxic compounds that show differential cytotoxicity against isogenic chicken DT40 cell lines with known DNA damage response pathways - Rad54/Ku70 mutant cell line (AID 743015). Note: nearly all actives have a fitted effect of over 60% in size. Note: potency is the fitted concentration of half-maximal effect.
A short description of assay [5]: qHTS assay to identify small molecule antagonists of the androgen receptor (AR) signaling pathway - cell viability counter screen (AID 743033; note: nearly all actives have a fitted effect of over 45% in size).
Assay [6] can be described thus: qHTS assay to identify small molecule antagonists of the androgen receptor (AR) signaling pathway using the MDA cell line - cell viability counter screen (AID 743041; note: nearly all actives have a fitted effect of over 45% in size). The essentials: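 Using the breast carcinoma line MDA-kb2 AR-luc, test chemicals were co-incubated with R1881 for 16 h; CellTiter-Fluor reagent, added at 15.5 h, provided a fluorescence measure of live cells.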

The nature of assay [7]: qHTS assay to identify small molecule antagonists of the thyroid receptor (TR) signaling pathway - cell viability counter screen (AID 743064). Note: nearly all actives have a fitted effect of over 50% in size. Note: potency is the fitted concentration of half-maximal effect. The gist of the method:
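In-well cytotoxicity read by CellTiter-Fluor (30 min, 37 C) following 23.5 h exposure of GH3 cells bearing a TRE-luciferase sensor. Compounds were added alongside 1 nM (final) T3 to drive TR transactivation.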

A short description of assay [8]: qHTS assay to identify small molecule antagonists of the thyroid receptor (TR) signaling pathway (AID 743065). Note: nearly all actives have a fitted effect of over 55% in size. Note: potency is the fitted concentration of half-maximal effect. The essentials: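 Antagonism measured as loss of luciferase signal in GH3 cells stably carrying a TRE-luciferase reporter, co-treated with compound and T3 (1 nM final) for 23.5 h at 37 C. Viability was read in the same well by CellTiter-Fluor.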
Assay [9] relates to thyroid hormone receptor (rat, GH3 cells). As to the kind of experiment: qHTS assay to identify small molecule agonists of the thyroid receptor (TR) signaling pathway (AID 743066; calls by dose curve).
For assay [10], the target named is Estrogen receptor (Homo sapiens) (UniProt P03372). Briefly: qHTS assay to identify small molecule antagonists of the estrogen receptor alpha (ER-alpha) signaling pathway (AID 743069; active = well fitted curve in the direction sought with a large enough effect in the signal ratio in the repeat runs, not every such curve was filed as active; inconclusive = weak or mixed curves, or effect the other way; inactive = no such curve, though single readings can be large or run the other way; the % refers to the signal ratio). The essentials: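 Fluorescence intensity from a beta-lactamase FRET substrate served as the read-out. Cells: HEK293 with stably integrated ER-alpha-UAS-bla reporter. Agonist 17beta-estradiol was co-added with compounds; incubation 18 hr at 37C, substrate 2 hr at room temperature.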

The nature of assay [11]: qHTS assay to identify small molecule antagonists of the estrogen receptor alpha (ER-alpha) signaling pathway - cell viability counter screen (AID 743074; calls by dose curve; note: nearly all actives have a fitted effect of over 45% in size).
The target in assay [12] is Estrogen receptor (Homo sapiens) (UniProt P03372). Briefly: qHTS assay to identify small molecule agonists of the estrogen receptor alpha (ER-alpha) signaling pathway (AID 743075; calls by dose curve; note: potency is the fitted concentration of half-maximal effect).
For assay [13] the target is unchanged. Briefly: qHTS assay to identify small molecule agonists of the estrogen receptor alpha (ER-alpha) signaling pathway using the BG1 cell line (AID 743079). Note: nearly all actives have a fitted effect of over 20% in size. Note: potency is the fitted concentration of half-maximal effect.
Assay [14] can be described thus: qHTS assay to identify small molecule antagonists of the estrogen receptor alpha (ER-alpha) signaling pathway using the BG1 cell line (AID 743080; calls by dose curve;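 note: BG1 cells stimulated with 17beta-estradiol alongside compound; series mostly up to about 70 µM; nearly all actives have a fitted effect of over 25% in size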). The essentials:
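Readout is ONE-Glo luminescence, taken 30 min at room temperature after reagent addition, preceded by a CellTiter-Fluor viability read; BG1-Luc-4E2 cells had received compound and 17beta-estradiol for 21.5 h at 37 C.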

Assay [15] in a line: qHTS assay to identify small molecule antagonists of the estrogen receptor alpha (ER-alpha) signaling pathway using the BG1 cell line - cell viability counter screen (AID 743081).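 Note: compound given together with 17beta-estradiol as the ER stimulus; series mostly up to about 70 µM; nearly all actives have a fitted effect of over 45% in size.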
For the next assay, the target named is Aromatase (Homo sapiens) (UniProt P11511). As to the kind of experiment: qHTS assay to identify aromatase inhibitors (AID 743083). Note: series mostly up to about 70 µM; nearly all actives have a fitted effect of over 55% in size.
For assay [16], the target named is Androgen receptor (Homo sapiens) (UniProt P10275). Briefly: qHTS assay to identify small molecule agonists of the androgen receptor (AR) signaling pathway (AID 743036; active = well fitted activation curve with a large enough effect in the signal ratio in the repeat runs, with a control signal flat, not every such curve was filed as active; inconclusive = weak or mixed curves, or effect the other way; inactive = no such curve, though single readings can be large or run the other way; the % refers to the signal ratio). The gist of the method: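 Activation was read as beta-lactamase FRET signal from LiveBLAzer B/G substrate, added for 2 h at room temperature. Before that, GeneBLAzer AR-UAS-bla GripTite (HEK293) cells had 16 h compound exposure at 37C.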

Assay [17] has the same target. As to the kind of experiment: qHTS assay to identify small molecule agonists of the androgen receptor (AR) signaling pathway using the MDA cell line (AID 743040; note: nearly all actives have a fitted effect of over 20% in size). The gist of the method: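 Stable MMTV-luciferase reporter in MDA-kb2 cells; note the promoter carries GR as well as AR response elements. 16 h compound treatment, 37C, 0% CO2; ONE-Glo luminescence endpoint.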

Assay [18] has the same target. As to the kind of experiment: qHTS assay to identify small molecule antagonists of the androgen receptor (AR) signaling pathway using the MDA cell line (AID 743042; note: nearly all actives have a fitted effect of over 55% in size). The essentials:
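Antagonist mode: compounds plus R1881 agonist added to MDA-kb2 AR-luc cells, incubated 16 h at 37C. Luciferase reporter luminescence quantified, with multiplexed CellTiter-Fluor readout for cell viability.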

For assay [19] the target is unchanged. Briefly: qHTS assay to identify small molecule antagonists of the androgen receptor (AR) signaling pathway (AID 743035; active = well fitted inhibition curve with a large enough effect in the signal ratio in the repeat runs, not every such curve was filed as active; inconclusive = weak or mixed curves, or effect the other way; inactive = no such curve, though single readings can be large or run the other way; the % refers to the signal ratio). The gist of the method:
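R1881 agonist challenge of a HEK293 UAS-beta-lactamase AR reporter line in the presence of compound (16 h, 37C); signal taken as FRET fluorescence after 2 h with LiveBLAzer B/G substrate at room temperature.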

Active and inactive are the calls of the source. Unless noted, calls come from the whole dose curve; as a rule, active = well fitted curve in the direction sought with a large enough effect in the repeat runs; inconclusive = weak or mixed curves; inactive = no such curve, though single readings can be large; an effect the other way counts as inactive or inconclusive.

Chain of Estrogen receptor (Homo sapiens) (P03372 whole entry, looked up): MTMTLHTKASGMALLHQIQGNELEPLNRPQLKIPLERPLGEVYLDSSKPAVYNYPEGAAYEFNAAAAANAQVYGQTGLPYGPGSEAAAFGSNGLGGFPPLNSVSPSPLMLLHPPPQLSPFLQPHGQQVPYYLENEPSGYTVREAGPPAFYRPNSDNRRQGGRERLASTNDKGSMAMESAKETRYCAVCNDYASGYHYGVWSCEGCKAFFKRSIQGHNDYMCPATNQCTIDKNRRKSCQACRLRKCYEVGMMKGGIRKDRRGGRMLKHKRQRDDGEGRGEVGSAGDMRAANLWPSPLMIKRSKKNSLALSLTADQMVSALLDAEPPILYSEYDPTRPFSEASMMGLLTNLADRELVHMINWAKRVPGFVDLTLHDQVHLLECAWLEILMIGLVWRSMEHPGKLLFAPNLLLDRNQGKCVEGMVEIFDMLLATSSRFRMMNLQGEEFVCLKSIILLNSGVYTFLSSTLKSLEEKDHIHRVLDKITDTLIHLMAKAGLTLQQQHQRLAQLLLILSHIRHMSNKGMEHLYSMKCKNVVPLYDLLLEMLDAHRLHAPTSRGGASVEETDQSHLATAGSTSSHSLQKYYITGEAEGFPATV
Chain of Aromatase (Homo sapiens) (P11511 whole entry, looked up): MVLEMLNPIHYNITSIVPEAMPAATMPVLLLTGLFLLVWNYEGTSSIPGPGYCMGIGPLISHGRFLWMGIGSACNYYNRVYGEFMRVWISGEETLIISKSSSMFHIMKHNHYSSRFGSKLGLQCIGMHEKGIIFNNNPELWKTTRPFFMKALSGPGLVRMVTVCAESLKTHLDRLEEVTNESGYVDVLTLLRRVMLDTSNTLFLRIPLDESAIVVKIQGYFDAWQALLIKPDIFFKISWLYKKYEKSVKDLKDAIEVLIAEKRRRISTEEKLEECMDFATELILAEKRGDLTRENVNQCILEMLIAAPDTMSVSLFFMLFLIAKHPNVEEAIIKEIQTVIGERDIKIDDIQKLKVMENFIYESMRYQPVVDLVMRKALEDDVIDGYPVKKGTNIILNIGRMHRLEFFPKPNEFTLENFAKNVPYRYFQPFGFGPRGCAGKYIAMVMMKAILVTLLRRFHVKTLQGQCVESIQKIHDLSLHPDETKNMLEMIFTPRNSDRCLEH
Chain of Androgen receptor (Homo sapiens) (P10275 whole entry, looked up): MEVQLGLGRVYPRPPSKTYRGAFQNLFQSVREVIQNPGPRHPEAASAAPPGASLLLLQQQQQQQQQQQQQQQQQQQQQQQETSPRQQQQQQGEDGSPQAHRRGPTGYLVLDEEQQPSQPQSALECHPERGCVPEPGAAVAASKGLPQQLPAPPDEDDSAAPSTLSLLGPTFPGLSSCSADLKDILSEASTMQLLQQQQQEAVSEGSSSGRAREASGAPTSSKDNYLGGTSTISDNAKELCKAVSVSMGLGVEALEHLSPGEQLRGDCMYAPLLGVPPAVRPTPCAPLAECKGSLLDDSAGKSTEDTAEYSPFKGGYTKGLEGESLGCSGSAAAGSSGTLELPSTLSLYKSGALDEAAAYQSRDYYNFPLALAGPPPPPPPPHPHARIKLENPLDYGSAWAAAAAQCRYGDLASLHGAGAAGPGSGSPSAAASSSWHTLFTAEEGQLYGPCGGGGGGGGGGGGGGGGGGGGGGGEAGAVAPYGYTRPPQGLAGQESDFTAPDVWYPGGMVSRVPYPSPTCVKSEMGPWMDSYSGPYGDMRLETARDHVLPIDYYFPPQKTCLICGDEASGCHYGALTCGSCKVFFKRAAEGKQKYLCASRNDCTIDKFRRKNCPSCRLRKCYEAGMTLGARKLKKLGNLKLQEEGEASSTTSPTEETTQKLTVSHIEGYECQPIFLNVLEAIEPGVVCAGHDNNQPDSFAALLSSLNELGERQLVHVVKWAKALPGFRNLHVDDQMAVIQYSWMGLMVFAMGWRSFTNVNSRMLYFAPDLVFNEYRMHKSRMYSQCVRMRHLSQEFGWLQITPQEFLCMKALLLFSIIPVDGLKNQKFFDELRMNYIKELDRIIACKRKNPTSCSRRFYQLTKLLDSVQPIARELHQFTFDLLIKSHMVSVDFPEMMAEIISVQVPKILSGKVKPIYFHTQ

In the case of `CCCCCCCCCCCCCCC1CO1` (stereo unspecified), the Potency result in assay [1], in assay [2], in assay [3], in [4], in assay [5] and in [6] was “inactive” throughout. Further, the Potency result in [7], in [8], in assay [9], in assay [10], in assay [12] and in assay [13] was “inactive” throughout. Besides, the Potency entry (in [14]; in assay [15]; with Aromatase (Homo sapiens)) was “inactive” each time. Also, the molecule was called inactive in assay [11].
On to `CC(CN)CCCN` (stereo unspecified), for which the Potency result in assay [1], in assay [2], in assay [3], in assay [4], in assay [5] and in [6] was “inactive” throughout. Moreover, the Potency result in assay [7], in [8], in [9], in assay [10], in assay [12] and in assay [14] was “inactive” each time. The Potency entry (in [15]; with Aromatase (Homo sapiens)) was “inactive” in each case. The call in assay [11] was inactive.
Consider `O=C(NN1CCCC1)NS(=O)(=O)c1ccc(Cl)cc1`, for which the Potency entry in assay [1], in assay [2], in assay [3], in assay [4], in assay [5] and in [6] was “inactive” each time. The Potency entry in assay [7], in assay [8], in [9], in assay [10], in [12] and in assay [13] was “inactive” each time. The Potency entry (in [14]; in the assay with Aromatase (Homo sapiens)) was “inactive” in each case. Moreover, in assay [11], the call was inactive.
Regarding `CCOC(=S)SSC(=S)OCC`, the Potency entry in assay [1], in [2], in assay [3], in [4], in assay [5] and in assay [6] was “inactive” in each case. Further, the Potency result in assay [7], in assay [8], in assay [9], in assay [10], in assay [12] and in assay [13] was “inactive” throughout. Moreover, the Potency result (in [14]; in [15]; with Aromatase (Homo sapiens)) was “inactive” each time. In [11], the call was inactive.
Consider `CC1=CC(=O)/C(=C(/C)O)C(=O)O1`, for which the Potency entry in [1], in assay [2], in assay [3], in assay [4], in assay [5] and in assay [6] was “inactive” in each case. Moreover, the Potency result in [7], in assay [8], in assay [9], in assay [10], in assay [12] and in assay [14] was “inactive” throughout. The Potency result (in [15]; in the assay with Aromatase (Homo sapiens)) was “inactive” in each case. Besides, in [11], the molecule was classed as inactive.
Regarding `CCCCOC(O)CC` (stereo unspecified), the Potency result in [1], in assay [2], in assay [3], in assay [4], in [5] and in assay [17] was “inactive” in each case. For the same molecule, the Potency result in assay [6], in [18], in assay [7], in assay [8], in [9] and in assay [10] was “inactive” each time. Besides, the Potency entry (in [12]; in [13]; in assay [14]; in assay [15]; in the assay with Aromatase (Homo sapiens)) was “inactive” in each case. The molecule was called inactive in [16] and in assay [11].
Take `Cc1cccc(C(C)(C)C)c1O`: the Potency result in assay [1], in assay [2], in [3], in assay [4], in [5] and in assay [6] was “inactive” in each case. Besides, the Potency result in assay [7], in assay [8], in [9], in assay [12], in assay [13] and in [14] was “inactive” in each case. Besides, the Potency entry (in assay [15]; in the assay with Aromatase (Homo sapiens)) was “inactive” in each case. Moreover, the molecule was called inactive in assay [11].
Consider `O=C(C(=O)c1ccc(Br)cc1)c1ccc(Br)cc1`, for which the Potency entry in [1], in [2], in assay [3], in assay [4], in assay [5] and in assay [19] was “inactive” each time. Besides, the Potency entry in assay [17], in [6], in assay [18], in assay [7], in assay [8] and in assay [9] was “inactive” each time. For the same molecule, the Potency entry (in [10]; in [12]; in assay [13]; in [14]; in assay [15]; with Aromatase (Homo sapiens)) was “inactive” each time. For the same molecule, the molecule was classed as inactive in [16] and in assay [11].
On to `O=C(c1ccc(O)cc1)c1ccc(O)cc1`, for which the Potency result in assay [1], in [2], in assay [3], in assay [4], in assay [5] and in [17] was “inactive” throughout. Also, the Potency entry in assay [6], in assay [18], in [7], in assay [8], in assay [9] and in [15] was “inactive” throughout. For the same molecule, the Potency result with Aromatase (Homo sapiens) was “inactive”. In addition, the molecule was classed as inactive in [11]. The Potency in assay [12] is 17.4 µM [inconclusive] (active); in [13], 2.73 µM (active).
Turning to `CC(=O)SCc1ccco1`, the Potency result in [1], in assay [2], in [3], in assay [4], in assay [5] and in assay [19] was “inactive” in each case. Also, the Potency entry in [17], in assay [6], in [18], in assay [7], in assay [8] and in [9] was “inactive” in each case. For the same molecule, the Potency result (in assay [10]; in assay [12]; in [13]; in assay [14]; in [15]; in the assay with Aromatase (Homo sapiens)) was “inactive” each time. The call in assay [16] and in assay [11] was inactive.
As to `O=C(O)COC(=O)Cc1ccccc1Nc1c(Cl)cccc1Cl`, the Potency entry in [1], in [2], in [3], in assay [4], in assay [5] and in assay [19] was “inactive” throughout. For the same molecule, the Potency entry in assay [17], in [6], in assay [18], in assay [7], in assay [9] and in assay [10] was “inactive” in each case. The Potency result (in assay [12]; in assay [13]; in assay [14]; in assay [15]; with Aromatase (Homo sapiens)) was “inactive” throughout. The molecule was classed as inactive in [16] and in [11].
As for `NCc1ccccc1`, the Potency result in [1], in assay [2], in assay [3], in assay [4], in assay [5] and in assay [6] was “inactive” in each case. Moreover, the Potency entry in [7], in [8], in [9] and in [15] was “inactive” in each case. In addition, the call in [11] was inactive.
As to `O=C(c1ccccc1)c1ccc2n1CCC2C(=O)O` (stereo unspecified), the Potency result in [1], in [2], in assay [3], in [4], in assay [5] and in assay [6] was “inactive” in each case. In addition, the Potency result (in assay [7]; in [8]; in [9]; in [15]; with Aromatase (Homo sapiens)) was “inactive” in each case. Also, the result in assay [11] was inactive.
`CC(C)=CCCC(C)CC=O` (stereo unspecified): the Potency entry in [1], in assay [2], in assay [3], in assay [4], in assay [5] and in assay [6] was “inactive” each time. For the same molecule, the Potency entry in [7], in [8], in assay [9] and in [15] was “inactive” each time. Moreover, the molecule was called inactive in assay [11].
Regarding `CN(C)CCCOc1nn(Cc2ccccc2)c2ccccc12`, the Potency entry in [1], in [5], in assay [6], in [9], in assay [10] and in assay [12] was “inactive” each time. For the same molecule, the Potency entry (in assay [13]; in [14]; in [15]; with Aromatase (Homo sapiens)) was “inactive” in each case. The Potency is 12.7 µM (active) in assay [2]; 12.7 µM (active) in [3]; 11.4 µM (active) in assay [4]; 8.04 µM (active) in assay [7]; 9.02 µM (active) in assay [8]. The result in assay [11] was inactive.
In the case of `Cn1c(=O)c2c(ncn2CC(O)CO)n(C)c1=O` (stereo unspecified), the Potency entry in assay [1], in assay [2], in assay [3], in [4], in [5] and in assay [6] was “inactive” in each case. Moreover, the Potency result in assay [7], in assay [8], in assay [9], in [10], in [12] and in assay [13] was “inactive” in each case. Moreover, the Potency result (in assay [15]; in the assay with Aromatase (Homo sapiens)) was “inactive” throughout. The molecule was called inactive in assay [11].

The values above are taken from PubChem BioAssay (Tox21).
